# Measured values published in PubChem BioAssay AID1851 (National Center for Advancing Translational Sciences (NCATS), 2009).
# Screen size: about 16,000 compounds; about 5,800 (36%) were called active. Inconclusive results (about 23%) are left out. The list shows a part of the results. Unmarked numbers belong to inactive results. The call rests on the fitted dose curve; in most records, active means well fitted curve in the direction sought with a large enough effect; inconclusive means small, poorly fitted or top-dose-only effect, or effect the other way; inactive means no such curve, though single readings can be large or run the other way. Numbered stars: 1 amine (or outer) side, 2 acyl side, 3 side chain; on linkers, the order of the positions; unused ones are H or OH. Bridge positions count the residues as written; N and C are the ends. Square brackets hold non-standard residues; d marks the D form. Peptide text beside a SMILES is read from it. I, II: the chains in the order shown. Actinocin(9to1) = Cc1c2oc3c(C)ccc(C(=O)[*:1])c3nc-2c(C(=O)[*:2])c(N)c1=O; aThr = C[C@H](O)[C@H](N)C(=O)O; NMeV = CN[C@H](C(=O)O)C(C)C; Sar = CNCC(=O)O
# Target: Cytochrome P450 2C19 (Homo sapiens) (UniProt P33261)
# Sequence (P33261 whole entry, looked up): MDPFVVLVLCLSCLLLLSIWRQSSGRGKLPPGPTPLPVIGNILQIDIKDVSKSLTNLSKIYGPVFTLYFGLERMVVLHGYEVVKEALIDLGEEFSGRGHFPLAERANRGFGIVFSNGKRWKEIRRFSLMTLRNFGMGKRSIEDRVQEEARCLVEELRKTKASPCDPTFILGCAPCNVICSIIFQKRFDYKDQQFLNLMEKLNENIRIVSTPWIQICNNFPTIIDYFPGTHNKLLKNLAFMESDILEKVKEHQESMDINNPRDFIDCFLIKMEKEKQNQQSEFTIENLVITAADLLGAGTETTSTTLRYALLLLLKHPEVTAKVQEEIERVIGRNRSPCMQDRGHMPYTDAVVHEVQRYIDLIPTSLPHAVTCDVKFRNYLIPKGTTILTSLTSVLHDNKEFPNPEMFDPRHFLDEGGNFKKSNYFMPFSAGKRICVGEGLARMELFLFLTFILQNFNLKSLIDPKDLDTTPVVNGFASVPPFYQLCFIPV
# Experiment: Cytochrome panel assay with activity outcomes
# Details: recombinant CYP, pro-luciferin dealkylation, luminescence, p450-cyp2c19; series mostly up to 57.1 µM; activity, negative = inhibition: at the top concentration
# On the % scale 0 is the no-effect control and ±100 the full control effect.
Structure (SMILES),AC50,"activity, negative = inhibition"
O=C(c1ccc(Cl)c(Cl)c1)c1cc(-c2ccccn2)c(N2CCOCC2)s1,7.94 µM (active),–
CCCCC(=O)Nc1ccc(C(=O)NNC(=O)CCc2ccccc2)cc1,–,-4.99%
COc1ccc(/C=N/NC(=O)c2ccn[nH]2)cc1COc1ccc(F)cc1,3.55 µM (active),–
Cn1c(=O)n2n(c1=O)[C@H]1[C@H](O)[C@H]3O[C@H]3C(=O)[C@H]1CC2,–,20.1% [at 11.4 µM]
COC(=O)N1CCC2(CCN(Cc3nccs3)CC2)CC1,–,12.1%
C[C@@H](c1ccccc1)N1C(=O)[C@@H]2[C@H]3C(=CC[C@H]2C1=O)C(=O)[C@H]1O[C@H]1[C@H]3O,–,18.8% [at 11.4 µM]
O=C(CN1CCN(CC(=O)Nc2ccccc2Cl)CC1)Nc1ccc2c(c1)OCCO2,0.891 µM (active),–
CNc1nc(Cl)nc(NC(C)(C)C)n1,14.1 µM (active),–
CCNc1nnc(-c2ccncc2)s1,5.01 µM (active),–
O=C(O)c1cscc1Cc1cccs1,–,-1.48% [at 11.4 µM]
CCN(CC)S(=O)(=O)c1ccc(OC)c(NC(=O)c2cc([N+](=O)[O-])ccc2Cl)c1,–,-26.7%
Cc1cc(C(C)(C)CC(C)(C)C)ccc1OCCOCC[N+](C)(C)Cc1ccccc1,–,-43.6% [at 25.6 µM]
Cc1cc(/C=N/n2cnnc2)c(C)n1-c1ccc(OCc2ccccc2F)cc1,2 µM (active),–
NC(N)=NC(N)=Nc1ccccc1,25.1 µM (active),–
CN(C)Cc1c[nH]c2nc[nH]c(=O)c12,–,42.6% [at 11.4 µM]
CC1=CC(=O)C=CC1(C)C(Cl)(Cl)Cl (configuration not stated),25.1 µM (active),–
CCCC(=O)Nc1c2c(nn1-c1ccc(C)cc1C)CSC2,8.91 µM (active),–
Cc1cccc(-n2nnc3cnn(C)c3c2=O)c1,–,-24.5%
CSc1c(-c2ccccc2)nc2ccc(Cl)cc2c1C(=O)O,–,-17.1%
CC(C)CO[C@H](c1ccc2c(c1)OCO2)[C@H](C)Br,0.0631 µM (active),–
Clc1ccc(CSCCc2ccncc2)cc1Cl,0.1 µM (active),–
Cc1ccc(CSc2nnc(C(F)(F)F)n2Cc2ccc(F)cc2)cc1,2.82 µM (active),–
O=C(O)/C=C1\NC(=O)c2ccccc21,–,-15.3%
Cc1c(C)n(C(=O)CN2CCC(C)CC2)c2ccccc12,3.55 µM (active),–
Cc1ccc(C(=O)N/C(=C\c2ccc(Br)cc2)c2nc(=S)[nH][nH]2)cc1,11.2 µM (active),–

Structure (SMILES),AC50,"activity, negative = inhibition"
CCC/C=C(\CCC)C(NC(=O)c1cccs1)c1ccc(C(=O)OC)cc1 (configuration not stated),0.794 µM (active),–
COc1ccc(-n2c(=O)c(-c3ccc(F)cc3)nc3cnc(OC)nc32)cc1,–,-29%
O=C(NNC(=O)c1ccncc1)c1ccncc1,–,6.77% [at 11.4 µM]
Cn1cccc1C(=O)N1CCC2(CC1)CN(c1ccncc1)C2,1.26 µM (active),–
C[C@]1(c2ccccc2)OC(C(=O)O)=CC1=O,–,-35.6%
COc1ccc2[nH]c(-c3ccccc3)c(CCNC(C)=O)c2c1,7.94 µM (active),–
Cc1ccc(C2(C)NC(=O)N(CC(=O)Nc3cc(C)on3)C2=O)cc1 (configuration not stated),–,-26.8%
Cc1cc(C)n2c(SCC(=O)N(C)C3CCS(=O)(=O)C3)nnc2n1 (configuration not stated),–,-14.2%
CC(=O)c1ccc(N2CCC(c3cc(-c4ccc(Cl)cc4)n[nH]3)CC2)c([N+](=O)[O-])c1,0.501 µM (active),–
c1ccc(-c2cccc(N3CC4(CCNCC4)C3)c2)cc1,–,-26.2%
COC(=O)c1ccccc1NC(=O)C1CCN(C(=O)c2ccc(OC)cc2)CC1,14.1 µM (active),–
O=C(c1csnn1)N1CCC2(CC1)CN(Cc1cc(C(F)(F)F)cc(C(F)(F)F)c1)C2,–,17.8%
CN1CCN(c2ncc3ncc(=O)n(Cc4cccs4)c3n2)CC1,–,-40.5%
c1ccc2nc(-c3ccncc3)ccc2c1,3.55 µM (active),–
CNC(=O)[C@@H]1O[C@@H](n2cnc3c(NCc4ccc(N)cc4)ncnc32)[C@@H](O)[C@H]1O,–,20.5%
Cc1cccc(NC(=O)c2cccc(N3C(=O)C4C5CCC(C5)C4C3=O)c2)c1C (configuration not stated),–,-25.3%
CCSc1nc2sc3c(c2c(=O)[nH]1)CC(C)(CC)OC3 (configuration not stated),–,-6.25%
O=C(c1cc(C(F)(F)F)cc(C(F)(F)F)c1)N1CCC[C@@]2(CCN(Cc3ccccc3)C2)C1,–,-36%
CO[C@@H]1COC(=O)CC=C[C@@H](C)[C@@H]2C=C[C@H](O)[C@@H](COC(=O)[C@H](C)NC(=O)CC=C[C@H]1C)O2,–,-12.2% [at 11.4 µM]
CC(CO)Nc1nc(SCc2ccccc2)nc2sc3c(c12)CCC3 (configuration not stated),3.16 µM (active),–
Cc1nn(C(=O)c2ccco2)c(C)c1Sc1ccccc1,6.31 µM (active),–
COc1ccccc1CN1CC[C@@]2(CCCN(C(=O)c3ccco3)C2)C1,–,-12.6%
CCOC(=O)c1cnn(CCOC(=O)C(C)(C)C)c1NC(=O)C(C)(C)C,14.1 µM (active),–
CC(C)=CCC/C(C)=C/CO/N=C1/C[C@@H](O)[C@@H](O)[C@@H]2[C@@H]3C(=O)N(C[C@@H]4CCCO4)C(=O)[C@H]3CC[C@H]12,–,-12% [at 11.4 µM]
Cc1cc(F)ccc1S(=O)(=O)Nc1ccccc1C(=O)Nc1ccccc1N1CCOCC1,1.58 µM (active),–

Structure (SMILES),AC50,"activity, negative = inhibition"
O=C1C[C@H](c2ccccc2)[C@@H](c2ccc(Br)cc2)O1,0.398 µM (active),–
Nc1ccc(CCNc2ncnc3c2ncn3[C@@H]2O[C@@H](CO)[C@H](O)[C@@H]2O)cc1,–,-1.06%
CC1(C)C(=O)C(c2ccccc2)=C2CN3C(=O)N(CCc4ccccc4)C(=O)C3(Cc3ccc(C(F)(F)F)cc3)C=C21 (configuration not stated),–,-6.7%
COc1ncc2nc(-c3ccc(F)cc3)c(=O)n(CCc3ccccc3)c2n1,–,-5.58%
COCCNc1nc(-c2ccccc2C)nc2ccccc12,–,-15.5%
COc1ccccc1CNc1ncnc2ccc(-c3cccc(NS(C)(=O)=O)c3)cc12,15.8 µM (active),–
N#C/C(=C\c1ccc(O)c(O)c1)C(=O)c1ccc(O)c(O)c1,–,0.35%
O=C(Nc1ccccc1)/C(=C\c1ccncc1)NC(=O)c1ccccc1,0.126 µM (active),–
N#Cc1ccccc1NC(=O)Nc1cccs1,–,13%
COc1cc(OC)c(C2N(c3cc(C)on3)C(=O)C3CCCN32)cc1OC (configuration not stated),–,-29%
CCCCCCCCCCCCCCC[C@H](O)[C@H](N)CO,–,-7.82%
Cc1ccc(NC2=NC(c3ccccc3)n3c(nc(C)cc3=O)N2)c(C)c1 (configuration not stated),14.1 µM (active),–
CC1(C)Cc2c(C#N)c(SCc3ccccc3)nc(N3CCOCC3)c2CO1,8.91 µM (active),–
Cc1nc(SCC(=O)NCCc2ccccc2)c2oc3ccccc3c2n1,0.178 µM (active),–
COc1cccc(-c2cncnc2N(C)Cc2ccco2)c1,7.94 µM (active),–
"Cc1c2oc3c(C)ccc(C(=O)N[C@@H]4C(=O)N[C@@H](C(C)C)C(=O)N5CCC[C@@H]5C(=O)N(C)CC(=O)N(C)[C@@H](C(C)C)C(=O)O[C@H]4C)c3nc-2c(C(=O)N[C@@H]2C(=O)N[C@@H](C(C)C)C(=O)N3CCC[C@@H]3C(=O)N(C)CC(=O)N(C)[C@@H](C(C)C)C(=O)O[C@H]2C)c(N)c1=O (I: [aThr]V[dP][Sar][NMeV] / II: [aThr]V[dP][Sar][NMeV]; ester I:1-I:C, II:1-II:C; linker I:N-II:N via Actinocin(9to1))",–,-4.79%
c1ccc(-c2ccc(N3CC4(CCNCC4)C3)cc2)cc1,–,-17.5%
COc1ccc2[nH]cc(CCNc3ncncc3-c3cccnc3)c2c1,3.16 µM (active),–
CS(=O)(=O)Nc1cccc(-c2ccc3ncnc(NCc4cccnc4)c3c2)c1,0.0501 µM (active),–
Cn1c(=O)c2[nH]c(CCCc3ccc([N+](=O)[O-])cc3)nc2n(C)c1=O,–,6.48% [at 11.4 µM]
O=C(Nc1ccc(OC(=O)c2cccnc2)cc1)c1cccnc1,–,15.1%
O=C(CSc1nnc2c3ccccc3c3ccccc3c2n1)Nc1ccccc1,2 µM (active),–
COc1cc(OC)c2nc(C)c3c(c2c1)N(c1ccc(O)cc1)CC3,14.1 µM (active),–
Clc1cccc(C=NC=Nc2cccc(Cl)c2)c1,10 µM (active),–
CC(Oc1ccc(Cl)cc1Cl)C(=O)/C=C/N(C)C (configuration not stated),2.82 µM (active),–

Structure (SMILES),AC50,"activity, negative = inhibition"
COC(=O)[C@@]1(Cc2ccc(F)cc2)[C@@H]2C(=CC(=O)[C@H]2CC(=O)C(=O)N2CCCC2)CN1C(=O)c1ccccc1,31.6 µM (active),–
Nc1cccc(OCc2nc(N)nc(N)c2-c2ccc(Cl)cc2)c1,–,-6.77% [at 11.4 µM]
CC(C)[C@@H]1[C@H]2CC[C@H](C2)[C@H]1N,–,-13.4%
N#CC(c1ccccc1F)(c1ncc(C(F)(F)F)cc1Cl)N1CCOCC1 (configuration not stated),11.2 µM (active),–
COc1ccccc1-c1cc(NCc2ccccc2)ncn1,7.94 µM (active),–
COc1ccc(-n2c(C)n[nH]c2=O)cc1,–,-15.4%
Cc1csc(NC(=O)CNS(=O)(=O)c2cccs2)n1,14.1 µM (active),–
CN(C)CCCn1cnc2cc(Cl)c(Cl)cc21,–,51.6% [at 11.4 µM]
COc1ccc(N2CC(C(=O)Nc3cc(C)on3)CC2=O)cc1 (configuration not stated),–,16.6%
NC[C@@H]1O[C@H](C23CC4CC(CC(C4)C2)C3)Cc2c1ccc(O)c2O,–,-13.6%
Cc1ccc(-c2noc(-c3cc4ccccc4oc3=O)n2)cc1,–,-22.9%
CNCCCCCCCCSc1nc(C(C)C)ccc1C(=O)c1cccs1,15.8 µM (active),–
Cn1c(=O)c2c(nc(Cl)n2Cc2ccc(Cl)c(Cl)c2)n(C)c1=O,2 µM (active),–
CC(C)NC(=O)N1CC2(CCN(C(=O)c3cc(C(F)(F)F)cc(C(F)(F)F)c3)CC2)C1,–,-25.6%
CN(CCc1ccccn1)Cc1ccc(Cl)cc1Cl,0.447 µM (active),–
CCOc1nc(NCCN2CCOCC2)nc(Nc2ccc(C)cc2)n1,–,-18.9%
Cc1cccc(N(CC(=O)NC2CCCC2)C(=O)c2cc3cc4cccc(C)c4nc3s2)c1C,3.98 µM (active),–
COc1ccc(S(=O)(=O)N2CCCCCC2)cc1N(C)S(=O)(=O)c1ccc(Cl)cc1,5.01 µM (active),–
Cc1cnc(CNc2ncncc2-c2cccc(C#N)c2)cn1,–,19.9%
CCCN=C(N)NCCC[C@H](N)C(=O)O,2 µM (active),–
O=C(c1cnccn1)N1CCC[C@@]2(CCN(c3ccncc3)C2)C1,–,3.85%
CC(C(=O)Nc1ccccc1Sc1ccccc1)N(c1ccccc1)S(C)(=O)=O (configuration not stated),4.47 µM (active),–
